In test [1] the test system is Wnt5a (protein binding on small-molecule microarray). Briefly: Wnt5a binders on small-molecule microarray, primary screen, biophysical, 635/667 nm fluorescence (AID 1142).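 Also: fluorescence read at 667 nm with signal to noise per printed feature.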 Conditions: 635 nm fluorescence, higher = more signal.
Test [2] can be described thus: cell viability in Huh7 cells, primary screen, cytotoxicity control for HCV replication inhibitor project, CellTiter-Glo luminescence, basal, 48 h (AID 1143).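 Also: Huh7 hepatoma cells carrying a hepatitis C replication reporter with no stimulus; test concentration not given here.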 Particulars: Huh7 HCV replicon, higher = more signal, called active from +8 up or from −8 down. (In ATP-based viability assays light output follows the ATP content of the culture.)
Test [3] in a line: P. aeruginosa biofilm formation inhibitors, primary screen, PAO1 strain, BacTiter-Glo luminescence, LB-PBS (AID 1144). Conditions: 12 h, higher = more signal.
Test [4] in a line: CREB reporter modulators without forskolin, primary screen, cell-based, PC12, CRE-LacZ reporter, unstimulated (AID 1145). Particulars: no forskolin, luminescence, 4.5 h, higher = more signal, called active from +8 up or from −8 down.
Test [5] is described as follows: CREB reporter modulators under forskolin, primary screen, cell-based, PC12, CRE-LacZ reporter, forskolin-stimulated (AID 1146).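 Also: PC12 cells with 6xCRE LacZ reporter stimulated by forskolin 10 µM; beta-galactosidase reporter signal reflecting CREB driven transcription.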 Conditions: luminescence, 4.5 h, higher = more signal, called active from +8 up or from −8 down.
The target of test [6] is Streptavidin (Streptomyces avidinii) (UniProt P22629). Briefly: streptavidin binders on small-molecule microarray, primary screen, artefact control for SMM compound annotation, biophysical, 635/667 nm fluorescence (AID 1147).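 Also: signal reflects streptavidin binding to arrayed compounds as a control protein.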 Particulars: streptavidin binding, higher = more signal.
A short description of test [7]: small-molecule binders of probe aInhba, primary screen, biochemical, small-molecule microarray, 635/667 nm fluorescence (AID 1148).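 Also: score merges 667nm spot fluorescence with signal-to-noise for antibody binding to printed compounds.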 Particulars: higher = more signal.
For test [8], the target named is Torsin-1A (Homo sapiens) (UniProt O14656). Briefly: torsin A binders from cell lysate, primary screen, small-molecule microarray, wild-type, 635/667 nm (AID 1149). Conditions: COS7 hTOR1A-WT lysate, 635 nm fluorescence, higher = more signal.
Test [9] shares this target. Nature of the test: small-molecule binders of mutant TOR1A in lysate, primary screen, cell lysate, small-molecule microarray, COS7 lysate, 635/667 nm fluorescence (AID 1150).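 Also: score pools 667 nm emission and signal to noise measuring lysate protein binding.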 Conditions: COS7 hTOR1A mutant lysate, 635 nm fluorescence, higher = more signal.
Test [10] has as its system Sonic hedgehog protein (Shh). Briefly: small-molecule binders of Shh protein, primary screen, biochemical, small-molecule microarray, 635/667 nm fluorescence (AID 1151).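 Also: Shh protein binding to compounds spotted on small-molecule microarray slides; score combines spot fluorescence intensity with signal-to-noise across triplicate slides.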 Conditions: small-molecule microarray binding, 635 nm fluorescence; higher = more signal.

Calls of active or inactive are those of the source. Unless noted, no rule for the calls is given here.

Chain of Torsin-1A (Homo sapiens) (O14656 whole entry, looked up): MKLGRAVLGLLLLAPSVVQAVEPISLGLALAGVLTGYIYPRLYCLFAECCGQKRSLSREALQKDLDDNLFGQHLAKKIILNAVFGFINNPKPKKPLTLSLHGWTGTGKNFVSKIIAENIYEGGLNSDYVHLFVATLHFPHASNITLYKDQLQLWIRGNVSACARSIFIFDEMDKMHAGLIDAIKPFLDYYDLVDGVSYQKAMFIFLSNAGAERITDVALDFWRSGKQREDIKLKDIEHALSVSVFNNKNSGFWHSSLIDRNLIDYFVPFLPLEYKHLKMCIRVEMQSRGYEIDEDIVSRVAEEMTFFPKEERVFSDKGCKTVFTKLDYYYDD
Chain of Streptavidin (Streptomyces avidinii) (P22629 whole entry, looked up): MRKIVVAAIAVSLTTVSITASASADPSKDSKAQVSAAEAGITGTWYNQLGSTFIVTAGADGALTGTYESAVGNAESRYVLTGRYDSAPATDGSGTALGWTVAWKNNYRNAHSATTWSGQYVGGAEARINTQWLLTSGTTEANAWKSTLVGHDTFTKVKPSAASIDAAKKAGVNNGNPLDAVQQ

On to `C[N+](C)(C)CCCC[C@@H]1NC(=O)[C@H]2C[C@@H](C(=O)NCCCCCCNC(=O)CS)[C@@H](c3cccc(OCCO)c3)N2C1=O`, for which the composite z-score in test [1] was -0.298; in test [6] it was -0.667; in test [7], -0.21; in test [8] it was -0.182; in test [9] it was -0.14; in test [10], -0.396. For the same compound, the z-score in test [2] is 0.2 (inactive); in test [3] it was -0.635 (inactive); in test [4] it was -0.683 (inactive); in [5], 0.0114 (inactive).
In the case of `CC1CC/C=C\[C@H]2OC34C=CCN(C(C)(C)C)C(=O)[C@H]3N(CCO)C(=O)[C@@H]4C2C(=O)O1` (stereo not given in full), the composite z-score in [1] was -0.276; in test [6], -1.59; in test [7], -0.171; in [8], -2.34; in test [9], -2.49; in [10], -0.0338. In addition, the z-score in [2] was -0.973 (inactive); in test [3] it was -0.0996 (inactive); in test [4] it was -0.753 (inactive); in test [5], -0.237 (inactive).
Consider `COc1ccc(C#Cc2ccc3c(c2)[C@]2(C(=O)N3)[C@H](C(=O)Nc3nc4ccccc4s3)[C@H]3C(=O)O[C@H](c4ccccc4)[C@H](c4ccccc4)N3[C@@H]2c2ccc(O)cc2)cc1`, for which the composite z-score turned out to be 0.823 in test [1]; 2.25 in test [6]; 1.43 in test [7]; 1.41 in test [8]; 0.903 in test [9]; 2.02 in test [10]. Besides, the z-score is -1.3 (inactive) in test [2], -0.782 (inactive) in test [3], 0.0653 (inactive) in test [4] and -0.0135 (inactive) in [5].
As for `COCCOC(=O)N1C(=O)[C@@]2(c3cc(C#CC4(O)CCCCCC4)ccc31)[C@H](c1ccc(OCCO)cc1)N1[C@H](c3ccccc3)[C@H](c3ccccc3)OC(=O)[C@H]1[C@@H]2C(=O)N1CCN(c2ncccn2)CC1`, the composite z-score in [1] is 0.499; in test [6], 2.07; in test [7], 0.0541; in [8], 0.782; in [9] it was 0.629; in test [10], 1.17. For the same compound, the z-score was -0.922 (inactive) in test [2], 0.517 (inactive) in [3], 0.346 (inactive) in test [4] and 0.838 (inactive) in test [5].
Regarding `C[C@@]1([C@@H](NC(=O)c2ccc(-c3ccccc3)cc2)c2ccc(Cl)cc2)C[C@H]1C1CCCCC1`, the composite z-score in [1] is 0.271; in [6] it was 1.35; in [7] it was 0.289; in test [8], 0.564; in test [9] it was 0.0484; in test [10], -0.106. For the same compound, the z-score in test [2] is -1.18 (inactive); in test [3] it was -0.123 (inactive); in test [4], 0.972 (inactive); in test [5], 0.829 (inactive).
For the compound `C=CCOC(=O)[C@@H]1[C@H]2C(=O)O[C@H](c3ccccc3)[C@H](c3ccccc3)N2[C@H](c2ccc(OCCOC(=O)[C@H]3C[C@H]4C(=O)N5CCC[C@H]5C(=O)N4[C@H]3c3ccc(O)cc3)cc2)[C@@]12C(=O)Nc1ccc(I)cc12`, the composite z-score is 0.259 in [1]; -0.033 in test [6]; -0.0775 in [7]; 0.919 in test [8]; 0.98 in test [9]; 2.15 in [10]. The z-score is -2.3 (inactive) in [2], -0.212 (inactive) in test [3], 0.277 (inactive) in test [4] and -0.466 (inactive) in test [5].
Turning to `CCOC(=O)[C@H]1C/C=C/C[C@H](C(=O)OCC)C(=O)O[C@H]2[C@@H](OC)O[C@H](CO)[C@@H](OC(=O)c3c(OC)cccc3OC)[C@@H]2OC1=O`, the composite z-score was 0.172 in [1]; 0.475 in test [6]; -0.0501 in test [7]; 0.292 in [8]; 0.209 in [9]; 1.44 in [10]. The z-score in test [2] was -4.57 (inactive); in test [3] it was 0.0437 (inactive); in test [4] it was 0.0816 (inactive); in [5], 1.33 (inactive).
On to `O=C1OCCC/C=C\[C@H]2OC34C=CCN(Cc5ccccc5)C(=O)[C@H]3N(CCCO)C(=O)[C@@H]4C12` (stereo not given in full), for which the composite z-score in [1] was -0.597; in [6] it was -1.1; in [7], -0.176; in test [8] it was -1.14; in [9], -2.13; in [10], -0.85. Further, the z-score is -0.639 (inactive) in test [2], 2.87 (inactive) in [3], 0.593 (inactive) in test [4] and -0.59 (inactive) in [5].
Turning to `C=CC[C@@]1(C(=O)NCCN2CCOCC2)N=C(c2ccc(OCCCO)cc2)O[C@@H]1c1ccccc1N=[N+]=[N-]`, the composite z-score in [1] was 0.298; in test [6], 0.236; in [7] it was -0.0093; in test [8] it was -0.0075; in [9], 0.416; in test [10], -0.203. The z-score in [2] was -1.56 (inactive); in test [3], 0.45 (inactive); in [4], 0.185 (inactive); in test [5], -0.461 (inactive).
`O=C(NC1CC1)[C@@H]1c2ccccc2C(=O)N(Cc2ccccc2Cl)[C@H]1c1ccc(CO)cc1`: the composite z-score came out at 0.201 in test [1]; 0.384 in [6]; 0.225 in [7]; 0.725 in test [8]; 0.941 in test [9]; 0.957 in test [10]. Besides, the z-score was -2.67 (inactive) in [2], -0.764 (inactive) in [3], -0.0888 (inactive) in test [4] and -1.69 (inactive) in test [5].
As for `CC(C)c1ccc(NN2C(C(O)c3ccc(B(O)O)cc3)C=CC3C(=O)N(c4ccccc4)C(=O)C32)cc1` (stereo not given), the composite z-score in test [1] came to 0.262; in test [6], 1.26; in test [7], 0.108; in test [8] it was 0.201; in [9] it was 1.26; in [10] it was 0.528. For the same compound, the z-score in test [2] was -0.0793 (inactive); in test [3] it was -1.06 (inactive); in test [4], 0.815 (inactive); in test [5] it was 1.65 (inactive).
Consider `CCCCCN1CC=CC23O[C@@H]4C=CCCOC(=O)C4[C@H]2C(=O)N(CCCCCO)[C@@H]3C1=O` (stereo not given in full), for which the composite z-score in [1] is -0.619; in [6], -0.729; in test [7], -0.157; in [8], 1.82; in test [9], 0.843; in [10] it was 0.225. In addition, the z-score in test [2] is 0.477 (inactive); in test [3], -0.978 (inactive); in test [4], -0.895 (inactive); in test [5] it was -0.443 (inactive).
For `CC1(C)C2C=C(C(O)C3C=CC4C(=O)NC(=O)C4N3Nc3ccc(Cl)cc3Cl)C[C@@H]1C2` (stereo not given in full), the composite z-score in [1] is 0.696; in test [6] it was 0.961; in test [7], 0.0236; in test [8] it was -0.0995; in [9], 1.09; in [10], -0.193. The z-score in [2] is -2.39 (inactive); in test [3], -0.418 (inactive); in test [4], 1.19 (inactive); in test [5], -0.0073 (inactive).
